The list is not random: actives were taken first. Their share in the collection is about 4%.
NALP1 yeast inh = NALP1 inhibition | 280,000 tested, 0.61% active | inhibition, % at 10 µM | S. cerevisiae NALP1/ASC/caspase-1 growth, X-gal OD620, 72 h; in the data active means inhibition mostly above about 24%, no sharp cut-off; inactive means mostly below about 32%
NLRP3 yeast inh = blocks the NALP3 inflammasome reconstituted in yeast; 330,000 tested, 0.39% active; Yeast reconstituted NLRP3/ASC/caspase-1, beta-gal luminescence, 24 h; inhibition, % at 10 µM;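 active means inhibition of 50% or more; inactive means inhibition below 50%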
tim23-1 inh = growth inhibitors of tim23-1 mutant yeast. S. cerevisiae tim23-1 growth, BacTiter-Glo luminescence, 24 h. inhibition, % at 20 µM. 330,000 tested, 1.3% active. AID 463212;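 active means growth inhibition of the mutant yeast at or above 50%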;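 further: temperature-sensitive mutant grown at 25 °C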
TIM10 inh = growth inhibitors of TIM10 yeast strain; S. cerevisiae TIM10 strain growth, BacTiter-Glo luminescence, 24 h; inhibition, % at 10 µM; 330,000 tested, 1.4% active;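 active means inhibition of 40% or more at the single tested concentration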;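 further: wild-type TIM10 isogenic control strain grown at permissive 25 °C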
tim10-1 inh = inhibits growth of tim10-1 mutant yeast. S. cerevisiae tim10-1 ts strain growth, BacTiter-Glo, 24 h. inhibition, % at 20 µM. 330,000 tested, 2.2% active. AID 463190;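 active means inhibition of at least 40%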;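 further: mutant grown at 25 °C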
tim10 confirm = TIM10 yeast growth inhibition, confirmed | shares compounds with TIM10 inh | S. cerevisiae tim10 strain growth, BacTiter-Glo luminescence, 24 h | inhibition, % at 10 µM | 4,600 tested, 63% active | AID 463215;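 active means inhibition of yeast growth at or above a set limit in either of two replicates at 10 µM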; further: this counterscreen used the strain with wild-type TIM10
Hits are given with their value; i = inactive; nt = no result given.

SMILES	NALP1 yeast inh	NLRP3 yeast inh	tim23-1 inh	TIM10 inh	tim10-1 inh	tim10 confirm
CN(C)CCCn1c(SCC(=O)Nc2nc(-c3cccc(Br)c3)cs2)nc2ccccc2c1=O	nt	i	i	43	i	i
Cc1cc(Cl)ccc1OCCNC(=S)NC(=O)c1cccnc1	i	i	i	i	i	nt
CCN(CC)CCN(C(=O)c1ccc2c(c1)CCCC2)c1nc2c(C)cccc2s1	i	i	i	40	i	i
CN(C)CCCNc1cc(C(C)(C)C)nc2c(-c3ccc(Cl)cc3)cnn12	i	i	i	55	i	60
Cc1ccc2c(c1)[C@H]1OCC[C@H]1[C@@H](c1ccncc1)N2	i	i	i	i	i	nt
N#CC(C#N)=C1C=CC=CN1/C(=C\c1ccco1)C(=O)c1ccccc1	i	nt	nt	nt	nt	nt
Cc1cc(Sc2ncnc(N)c2[N+](=O)[O-])ncn1	i	i	i	42	i	i
O=C(NC12CC3CC(CC(C3)C1)C2)N(Cc1ccccc1)Cc1ccncc1	i	i	i	44	i	32
C/C(=N\Nc1ccc(S(=O)(=O)N2CCCCC2)cn1)c1cccc(Br)c1	nt	i	i	41	i	45
Cc1cccc(NC(=S)N=Nc2c(O)[nH]c3ccccc23)c1	i	i	i	41.1	i	37.2
N/C(=N/O)c1nc(N2CCCC2)nc(N(c2ccccc2)c2ccccc2)n1	i	i	i	53	i	36
CN1CCN(C(=O)Nc2cccc(-c3ccccc3)c2)CC1	i	i	i	i	i	nt
CCn1c(SCC(=O)N(C)C2CCCCC2)nc2cc(S(N)(=O)=O)ccc21	nt	i	i	41	i	i
CC(=O)Oc1oc(-c2ccccc2)nc1C=Nc1ccc(N(C)C)cc1	i	i	i	45	i	i
Cc1cc2ncn(/N=C/c3ccc([N+](=O)[O-])o3)c2cc1C	i	i	i	57	i	56
O=C(Nc1ccc(Cl)c(Cl)c1)c1ccc(Cl)c(Cl)c1	i	i	i	i	i	nt
COc1ccc2cc3cc(C(=O)NCCN4CCc5ccccc5C4)sc3nc2c1	i	i	i	69	i	67
COc1ccc(CNS(=O)(=O)c2c(C(=O)N3CCCCCC3)c(C)n(C)c2C)cc1	i	i	i	i	i	nt
CC(C)c1ccccc1OCC(O)CN1CCN(S(=O)(=O)c2ccc([N+](=O)[O-])cc2)CC1 (stereo not drawn)	i	i	i	40.1	i	52.3
CCCC[C@H](CN[C@@H](CNC)[C@H](C)CC)NCCC12CCC(CC1)C2	i	i	i	i	i	nt
S=C(NCC1CCCCC1)Nc1ccc(Oc2ccccc2)cc1	i	i	i	54	i	30
CCOc1ccc(/C=N/n2c(SC)nnc2-c2ccccc2)cc1OCC	i	i	i	43	i	i
CC(=O)c1cc(CCC(=O)NC2CCCCCC2)oc1C	i	i	i	i	i	nt
CCCCc1ccc(NC(=O)CSc2nc(=O)n(CCCN3CCOCC3)c3c2CCC3)cc1	nt	i	i	i	i	nt
Cc1ccc(C(=O)C[n+]2cc(-c3ccc(C)cc3)n3c2CCCCC3)cc1	i	i	i	46	i	i
SMILES	NALP1 yeast inh	NLRP3 yeast inh	tim23-1 inh	TIM10 inh	tim10-1 inh	tim10 confirm
COc1ccc(C(=O)Oc2cc3c4c(c2)C(C)=CC(C)(C)N4C(=O)C3=O)cc1OC	i	i	i	46.3	i	48.2
CCCCCCn1cnc2c(oc3nc4c(cc32)CCCC4)c1=O	i	i	i	43.2	i	i
O=C(Nc1cccnc1)c1ccc([N+](=O)[O-])s1	nt	i	i	56	i	53
O=C(Nc1ncc2c(n1)-c1ccccc1CC2)c1cccs1	i	i	i	i	i	nt
CC1CCN(C(=O)CN2C(=O)C(=O)N(C)C2=O)c2ccccc2S1 (stereo not drawn)	nt	i	i	i	i	nt
COC(=O)C1=C(C)N(c2ccccc2)C(=S)NC1c1ccccc1C(F)(F)F (stereo not drawn)	i	i	i	50	i	i
Oc1ccc(Cl)cc1CNCc1ccc(Cl)nc1	nt	i	i	i	i	nt
COc1ccc(NC(=O)c2ccc(NC(=O)c3nc4nc(C)cc(C)n4n3)cc2)cc1	nt	i	i	42	i	i
COc1ccc(O)c(C(=O)c2cnc3c(c2)CN(C)C(=O)N3)c1	i	i	i	i	i	nt
Cc1nnc(-c2cccc(Br)c2)c2cn(-c3ccccc3)nc12	nt	i	i	46	i	46
